This is an account of results in ChEMBL document CHEMBL1961873, “Compounds: GSK PKIS; Assays: Nanosyn kinase panel” (2012).

“And” between values parts separate entries of the source, which are not always exact repeats. Equal values may be shown once.

For the first assay, the target named is T1, Serine/threonine-protein kinase BRSK1 (Homo sapiens) (UniProt Q8TDC3).
T1 sequence (whole entry): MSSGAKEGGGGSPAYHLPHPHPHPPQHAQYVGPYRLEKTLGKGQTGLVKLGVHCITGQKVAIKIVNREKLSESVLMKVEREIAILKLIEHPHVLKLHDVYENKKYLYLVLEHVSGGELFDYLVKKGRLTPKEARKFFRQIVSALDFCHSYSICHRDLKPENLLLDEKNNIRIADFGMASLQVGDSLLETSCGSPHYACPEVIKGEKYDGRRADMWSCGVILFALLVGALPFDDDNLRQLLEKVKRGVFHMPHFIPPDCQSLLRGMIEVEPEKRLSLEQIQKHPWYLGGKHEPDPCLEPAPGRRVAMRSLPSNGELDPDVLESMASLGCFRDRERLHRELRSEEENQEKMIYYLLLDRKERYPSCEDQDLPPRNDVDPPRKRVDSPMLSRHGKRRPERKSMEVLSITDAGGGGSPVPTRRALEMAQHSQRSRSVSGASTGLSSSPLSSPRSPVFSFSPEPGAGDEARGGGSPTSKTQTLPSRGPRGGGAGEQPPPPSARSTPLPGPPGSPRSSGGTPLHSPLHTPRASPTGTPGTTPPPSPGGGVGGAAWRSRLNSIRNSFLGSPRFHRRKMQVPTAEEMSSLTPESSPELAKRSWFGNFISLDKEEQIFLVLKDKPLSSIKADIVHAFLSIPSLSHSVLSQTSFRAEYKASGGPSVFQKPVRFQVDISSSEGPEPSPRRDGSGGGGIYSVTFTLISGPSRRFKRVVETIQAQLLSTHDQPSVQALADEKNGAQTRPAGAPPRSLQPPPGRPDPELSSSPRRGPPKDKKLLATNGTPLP
The conditions noted are these: at 0.1 µM.
As for `COc1cccc(-n2ncc3c(N/N=C/c4ccc(C(=O)NCCN(C)C)cc4)ncnc32)c1`, the inhibition (in general, the change of the read-out against control, counted positive when it falls) came out at 23.5%.

For the compound `CS(=O)(=O)Nc1ccc(-c2cc(-c3ccccc3)cc(C(N)=O)c2N)cc1`, the inhibition is -0.36%.

Turning to `CCn1c(-c2nonc2N)nc2cncc(C(=O)NCCNC)c21`, the inhibition came out at 0.66%.

As to `NS(=O)(=O)c1ccc(N/N=C2\C(=O)Nc3cccc(CCc4ccncc4)c32)cc1`, the inhibition amounted to 1.52%.

With `CCOc1ccc2c(-c3ccnc(Nc4cc(OC)cc(C(F)(F)F)c4)n3)cnn2n1`, the inhibition was determined as 0.53%.

For `Cc1ccc(-c2cc3c(NC(=O)C4CC4)ncnc3o2)cc1`, the inhibition was 2.59%.

In the case of `COc1cc2c(cc1Nc1nc(Nc3cccc(F)c3C(N)=O)c3cc[nH]c3n1)N(C(=O)CN1CCN(C(C)C)CC1)CC2`, the inhibition was 2.82%.

As to `Nc1ncnc2occ(-c3ccc(NC(=O)Nc4cc(C(F)(F)F)ccc4F)cc3)c12`, the inhibition was 1.75% and -1.05%.

Take `CN1CCN(Cc2ccc(-c3cc4ncnc(Nc5ccc(OCc6cccc(F)c6)c(Cl)c5)c4s3)o2)CC1`: the inhibition is 0.8% and -0.05%.

Consider `NC(=O)c1ccc2c(-c3ccnc(NCCCO)n3)c(-c3ccc(F)cc3)nn2c1`, for which the inhibition worked out at 2.91%.

Consider `CN1CCC(n2cnc(-c3ccc(F)cc3)c2-c2ccnc(NCCO)n2)CC1`, for which the inhibition was found to be 1.04%.

`O=C(O[C@H]1CN[C@H](C#Cc2cc3ncnc(Nc4ccc5c(cnn5Cc5ccccc5)c4)c3s2)C1)N1CCOCC1`: the inhibition is 0.74%.

Consider `Cc1c2ccc(N(C)c3ccnc(Nc4cccc(S(N)(=O)=O)c4)n3)cc2nn1C`, for which the inhibition was found to be 3.47%.

In the case of `CNC(=O)c1cncc(/C=C/c2ccccc2C)c1`, the inhibition came to 2.32%.

On to `COc1ccc(Nc2ncc(-c3ccccc3)o2)cc1OC`, for which the inhibition stood at 1.32%.

As for `CS(=O)(=O)CCNCc1ccc(-c2ccc3ncnc(Nc4ccc(OCc5ccccc5)cc4)c3c2)o1`, the inhibition came to 1.11%.

Regarding `CCCNc1cccc(-n2ncc3c(N/N=C/c4ccncc4)ncnc32)c1`, the inhibition was 2.58%.

Turning to `COc1c(C(N)=O)cc(-c2ccc(Cl)cc2)cc1-c1ccc(S(N)(=O)=O)cc1`, the inhibition worked out at 3.28%.

In the case of `COc1cccc(Nc2nccc(-c3cnn4ncccc34)n2)c1`, the inhibition is 0.63%.

Turning to `CN(c1ccc(NC(=O)NCCN2CCOCC2)cc1)c1ccnc(Nc2ccc(CS(C)(=O)=O)cc2)n1`, the inhibition was -2.24%.

As for `COc1ccc(-c2nn3ncccc3c2-c2ccnc(Nc3ccc(F)c(F)c3)n2)cc1`, the inhibition worked out at 3.95%.

As for `COc1cc(N2CCN(C(C)C)CC2)ccc1Nc1nc(Nc2cccc(F)c2C(=O)O)c2cc[nH]c2n1`, the inhibition is -0.39%.

For `CC(C)c1ccc(-c2cc(-c3c[nH]nc3-c3ccccn3)ccn2)cc1`, the inhibition stood at 0.75%.

As for `CS(=O)(=O)Nc1ccc(-c2ccc3c(NC(=O)C4CC4)n[nH]c3c2)cc1`, the inhibition is 3.42%.

Take `Cn1c(-c2nonc2N)nc2cnccc21`: the inhibition is 2.34%.

`CS(=O)(=O)CCNCc1ccoc1-c1ccc2ncnc(Nc3ccc(OCc4ccccc4)cc3)c2c1`: the inhibition is -0.34%.

As to `O=C(O[C@H]1CN[C@H](C#Cc2cc3ncnc(Nc4ccc5c(ccn5Cc5cc(F)ccc5F)c4)c3s2)C1)N1CCOCC1`, the inhibition was found to be 1.2%.

`Nc1nccc(-c2c(-c3ccc(F)cc3)ncn2C2CCNCC2)n1`: the inhibition is 1.03% and 0.08%.

With `COC(=O)Nc1nc2cc(Oc3ccc(NC(=O)Nc4ccccc4)cc3)ccc2[nH]1`, the inhibition was -0.86%.

Regarding `CNC(=O)c1ncccc1Nc1nc(Nc2cc3c(cc2OC)CCCN3C(=O)CN(C)C)nc2[nH]ccc12`, the inhibition amounted to 3.14%.

With `O=C(Nc1n[nH]c2nnc(-c3cccnc3)cc12)C1CC1`, the inhibition was -0.56%.

The target in a further assay is T1, Serine/threonine-protein kinase BRSK1 (Homo sapiens). To be noted: at 1 µM.
Take `COc1cccc(-n2ncc3c(N/N=C/c4ccc(C(=O)NCCN(C)C)cc4)ncnc32)c1`: the inhibition was 67.2%.

Take `CS(=O)(=O)Nc1ccc(-c2cc(-c3ccccc3)cc(C(N)=O)c2N)cc1`: the inhibition was -0.05%.

On to `CCn1c(-c2nonc2N)nc2cncc(C(=O)NCCNC)c21`, for which the inhibition stood at 6.23%.

As to `NS(=O)(=O)c1ccc(N/N=C2\C(=O)Nc3cccc(CCc4ccncc4)c32)cc1`, the inhibition worked out at 7.67%.

As to `CCOc1ccc2c(-c3ccnc(Nc4cc(OC)cc(C(F)(F)F)c4)n3)cnn2n1`, the inhibition came out at 5.51%.

For the compound `Cc1ccc(-c2cc3c(NC(=O)C4CC4)ncnc3o2)cc1`, the inhibition was found to be 4.69%.

Take `COc1cc2c(cc1Nc1nc(Nc3cccc(F)c3C(N)=O)c3cc[nH]c3n1)N(C(=O)CN1CCN(C(C)C)CC1)CC2`: the inhibition is -1.3%.

Consider `Nc1ncnc2occ(-c3ccc(NC(=O)Nc4cc(C(F)(F)F)ccc4F)cc3)c12`, for which the inhibition was 9.34% and -0.75%.

Turning to `CN1CCN(Cc2ccc(-c3cc4ncnc(Nc5ccc(OCc6cccc(F)c6)c(Cl)c5)c4s3)o2)CC1`, the inhibition is 2.8% and -0.24%.

Consider `NC(=O)c1ccc2c(-c3ccnc(NCCCO)n3)c(-c3ccc(F)cc3)nn2c1`, for which the inhibition is 4.68%.

For `CN1CCC(n2cnc(-c3ccc(F)cc3)c2-c2ccnc(NCCO)n2)CC1`, the inhibition was 3.71%.

Regarding `O=C(O[C@H]1CN[C@H](C#Cc2cc3ncnc(Nc4ccc5c(cnn5Cc5ccccc5)c4)c3s2)C1)N1CCOCC1`, the inhibition was determined as 2.54%.

On to `Cc1c2ccc(N(C)c3ccnc(Nc4cccc(S(N)(=O)=O)c4)n3)cc2nn1C`, for which the inhibition was 3.4%.

For `CNC(=O)c1cncc(/C=C/c2ccccc2C)c1`, the inhibition was determined as 15%.

On to `COc1ccc(Nc2ncc(-c3ccccc3)o2)cc1OC`, for which the inhibition was found to be 11.5%.

Regarding `CS(=O)(=O)CCNCc1ccc(-c2ccc3ncnc(Nc4ccc(OCc5ccccc5)cc4)c3c2)o1`, the inhibition amounted to 1.23%.

Take `CCCNc1cccc(-n2ncc3c(N/N=C/c4ccncc4)ncnc32)c1`: the inhibition stood at 24.7%.

As to `COc1c(C(N)=O)cc(-c2ccc(Cl)cc2)cc1-c1ccc(S(N)(=O)=O)cc1`, the inhibition was -0.57%.

Regarding `COc1cccc(Nc2nccc(-c3cnn4ncccc34)n2)c1`, the inhibition came out at 6.67%.

Take `CN(c1ccc(NC(=O)NCCN2CCOCC2)cc1)c1ccnc(Nc2ccc(CS(C)(=O)=O)cc2)n1`: the inhibition stood at 4.74%.

Take `COc1ccc(-c2nn3ncccc3c2-c2ccnc(Nc3ccc(F)c(F)c3)n2)cc1`: the inhibition was 7.79%.

Turning to `COc1cc(N2CCN(C(C)C)CC2)ccc1Nc1nc(Nc2cccc(F)c2C(=O)O)c2cc[nH]c2n1`, the inhibition was 0.33%.

`CC(C)c1ccc(-c2cc(-c3c[nH]nc3-c3ccccn3)ccn2)cc1`: the inhibition was -0.92%.

As for `CS(=O)(=O)Nc1ccc(-c2ccc3c(NC(=O)C4CC4)n[nH]c3c2)cc1`, the inhibition is 5.22%.

On to `Cn1c(-c2nonc2N)nc2cnccc21`, for which the inhibition was determined as 5.84%.

Take `CS(=O)(=O)CCNCc1ccoc1-c1ccc2ncnc(Nc3ccc(OCc4ccccc4)cc3)c2c1`: the inhibition was -0.87%.

Take `O=C(O[C@H]1CN[C@H](C#Cc2cc3ncnc(Nc4ccc5c(ccn5Cc5cc(F)ccc5F)c4)c3s2)C1)N1CCOCC1`: the inhibition amounted to 0.38%.

Take `Nc1nccc(-c2c(-c3ccc(F)cc3)ncn2C2CCNCC2)n1`: the inhibition is 5.8% and 0.48%.

`COC(=O)Nc1nc2cc(Oc3ccc(NC(=O)Nc4ccccc4)cc3)ccc2[nH]1`: the inhibition is 0.34%.

For the compound `CNC(=O)c1ncccc1Nc1nc(Nc2cc3c(cc2OC)CCCN3C(=O)CN(C)C)nc2[nH]ccc12`, the inhibition was 4.58%.

As to `O=C(Nc1n[nH]c2nnc(-c3cccnc3)cc12)C1CC1`, the inhibition was -3.34%.
